Assay results as given in PubChem BioAssay AID651568 (National Center for Advancing Translational Sciences (NCATS), 2012).
The campaign covered roughly 1,200 compounds. About 55 (5%) were called active. A call without a number means that no potency is given here. Inconclusive results (about 15%) are left out. Calls come from the whole dose curve; as a rule, active = well fitted inhibition curve with a large enough effect; inconclusive = small, poorly fitted or top-dose-only effect; inactive = no such curve, though single readings can be large or run the other way. Many of the other results were omitted from the sample, so actives are more common in it than they were.

Assay: qHTS Assay to Find Inhibitors of Chronic Active B-Cell Receptor Signaling: Hit Validation in Renilla Reporter Assay; note: nearly all actives have a fitted effect of over 70% in size
Settings: TMD8 IkB-Renilla luciferase reporter, NF-kB signaling; series mostly up to 57.5 µM
Source text: Diffuse large B-cell lymphoma (DLBCL) is the most common category of non-Hodgkin lymphoma, with ~20,000 new cases per year in the United States. DLBCL should be regarded as a collection of different neoplasms. Microarray gene expression analysis has defined two principal types of DLBCL, named for their similarity to normal B cell stages or activation states: a germinal center B-cell (GCB) type, and an activated B-cell (ABC) type. In ABC-DLBCL, a constitutive high-level activity of the NF-kappaB family of transcription factors has been observed (1) and NF-kappaB target genes are more highly expressed in ABC primary tumors than in GCB tumors. Functional studies have shown a constitutive high-level activity of the IkappaB (inhibitor of kappa-B) kinase (IKK) complex. […] Further analysis of DLBCL primary tumors for NF-kappaB target gene expression imply that although CARD11 is required for constitutive IKK activity in all ABC-DLBCL lines, mutations in CARD11 may be the root cause of IKK activation only in lines or tumors with such mutations. In other words, CARD11 mutations may explain NF-kappaB activation in only 10% of ABC-DLBCL cases. […] This process has been termed 'chronic active BCR signaling' (CABS). The goal of this screen is to find small-molecule inhibitors of the CABS pathway found in ABC-DLBCL lines using a cell-based assay that measures IkappaBalpa stability, which has already been extensively validated in the OCI-Ly3 line (PubChem AID:445; REF: 4). […] Hits from the primary screen were tested in this orthogonal secondary assay. NIH Molecular Libraries Probe Production Network [MLPCN] NIH Chemical Genomics Center [NCGC] MLPCN Grant: R03 DA031086 PI Name: Dr. R. Eric Davis
The IkB-Photinus/Renilla reporter assay differs from the primary assay in that the reporters are constitutively expressed, and based on luciferases that are different from the click beetle luciferases and each other. These differences should help to eliminate artifactual sources of activity specific to the primary assay. This assay uses the Dual-Glo substrate from Promega; extensively validated in a 96-well format, it could be converted to a smaller-well format. All lines needed for the IkB-Photinus/Renilla assay have already been prepared and extensively validated
Potency is the fitted concentration of half-maximal effect.

Compound	Potency
COc1ccc(C=C2C(=O)N(C)C(=O)N(C)C2=O)cc1COc1ccc(NC(C)=O)cc1	inactive
COc1cc(C2c3cc4c(cc3CC3COC(=O)C32)OCO4)cc(OC)c1OC (stereo unspecified)	inactive
O=C1C(=O)c2cccc3cccc1c23	26.9 µM (active)
CC[C@]12CC[C@H](O)CC1=CCC1C2CC[C@]2(C)C(=O)CCC12 (stereo partly specified)	inactive
COc1ccc(C(=O)Oc2cccc3cccnc23)cc1S(=O)(=O)N1CCOCC1	inactive
COc1cc2c(c(OC)c1OC)-c1ccc(O)cc1[C@@H](NC(C)=O)CC2	inactive
O=c1c2ccccc2[se]n1-c1ccccc1	15.1 µM (active)
CCCCOCCCn1c(N)c(C(=O)OCCOC)c2nc3ccccc3nc21	inactive
COc1cc2c(c(OC)c1OC)-c1ccc(O)c(=O)cc1C(NC(C)=O)CC2 (stereo unspecified)	inactive
Cc1cc(C)c(C(=O)CN2CCOCC2)c(C)c1	inactive
CC(C)CCCn1c(O)c(/C=C2/C=CC=N2)c(=O)[nH]c1=O	inactive
C#CCOc1cc(C2C3=C(COC3=O)Nc3cc4c(cc32)OCO4)ccc1OC (stereo unspecified)	inactive
CN1C(=O)CN=C(c2ccc(Cl)cc2)c2cc(Cl)ccc21	inactive
COc1cc2c3cc1Oc1cc(ccc1O)C[C@@H]1c4c(cc(OC)c(O)c4Oc4ccc(cc4)C[C@H]3N(C)CC2)CCN1C	23.9 µM (active)
COc1ccc(-c2nn(CCC#N)cc2C(=O)Nc2ccc(C(C)=O)cc2)cc1[N+](=O)[O-]	inactive
CCNC(=O)[C@H]1O[C@@H](n2cnc3c(N)ncnc32)[C@H](O)[C@@H]1O	inactive
CCCC[C@@H](C)C[C@@H](C)C(=O)N(C)[C@@H](CC(C)C)C(=O)N[C@H](C(=O)N(C)[C@H](C(=O)N1C[C@@H](O)C[C@H]1C(=O)N1C(=O)C=C[C@@H]1C)C(C)C)C(C)OC(C)=O (stereo partly specified)	26.9 µM (active)
CCc1ccccc1N1C(=O)/C(=C/c2ccc(N3CCN(C)CC3)o2)C(=O)NC1=S	inactive
C/C(=N\N1CCCCC1)c1c(O)[nH]c(=O)[nH]c1=O	inactive
COc1ccc(Cc2nccc3cc(OC)c(OC)cc23)cc1OC	inactive
C=CC[C@@H](CC/C=C/C=C/CC/C=C\[C@@H]1CSC([C@@H]2C[C@@H]2C)=N1)OC	30.1 µM (active)
